This is an account of results in the supplement of paper PMC8975748.

Each structure is given as a SMILES string. Counter-ions that a name gives are not always drawn.

The subject of this experiment is Saccharomyces cerevisiae BY4741 SeMeCo community. Put plainly: z-score of subpopulation abundance vs DMSO median, subpopulation auxotrophic for UM; higher = larger share of this subpopulation than in DMSO controls. As to conditions: 10 µM; 24 h; SM minimal medium; subpopulation (auxotrophy): UM. The method, then: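 Fluorescent four-plasmid SeMeCo (self-establishing metabolically cooperating S. cerevisiae BY4741 community; plasmids pH-mRuby2, pL-mWasabi, pU-eCFP, pM-TagRFP657) was grown 24 h in minimal SM medium with each Selleck FDA-approved drug at 10 µM in 384-well plates. Cells were fixed and imaged by high-content confocal microscopy. For each auxotrophic subpopulation (and the prototroph), a z-score gives the deviation from the DMSO vehicle-control population median.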
For the compound `O=C1CC2(CCCC2)CC(=O)N1CCCCN1CCN(c2ncccn2)CC1` [Buspirone HCl], the “z-score of subpopulation abundance” value was -1.32.

As for `COc1cc(O)c(C(=O)Nc2nc(C(=O)NCCN(C(C)C)C(C)C)cs2)cc1OC` [Acotiamide], the “z-score of subpopulation abundance” value is 0.28.

Take `NC(=NCCCCCCN=C(N)N=C(N)Nc1ccc(Cl)cc1)N=C(N)Nc1ccc(Cl)cc1` [Chlorhexidine?2HCl]: the “z-score of subpopulation abundance” value was -3.13.

For `C[C@H]1COc2c(N3CCN(C)CC3)c(F)cc3c(=O)c(C(=O)O)cn1c23` [Levofloxacin], the “z-score of subpopulation abundance” value was -0.89.

On to `CCCCN1CCCC[C@H]1C(=O)Nc1c(C)cccc1C` [Levobupivacaine HCl], for which the “z-score of subpopulation abundance” value is -0.49.

On to `C/C=C1\[C@H]2C=C(C)C[C@]1(N)c1ccc(=O)[nH]c1C2` [(-)-Huperzine A (HupA)], for which the “z-score of subpopulation abundance” value came to 0.89.

As to `O=C1CCc2cc(OCCCCc3nnnn3C3CCCCC3)ccc2N1` [Cilostazol], the “z-score of subpopulation abundance” value is -0.9.

In the case of `C[C@H]1COc2c(N3CCN(C)CC3)c(F)cc3c(=O)c(C(=O)O)cn1c23` [Levofloxacin hydrate], the “z-score of subpopulation abundance” value is 0.61.

`O=C1[C@H]2CCCC[C@H]2C(=O)N1CCCCN1CCN(c2nsc3ccccc23)CC1` [Perospirone hydrochloride]: the “z-score of subpopulation abundance” value is -0.02.

As for `CN(Cc1ccc(C(C)(C)C)cc1)Cc1cccc2ccccc12` [Butenafine HCl], the “z-score of subpopulation abundance” value was -1.21.

On to `COc1ccc2[nH]c([S+]([O-])Cc3ncc(C)c(OC)c3C)nc2c1` (stereo not given) [Omeprazole Sodium], for which the “z-score of subpopulation abundance” value is -1.63.

For the compound `CCN(CC)CCOC(=O)c1ccc(N)cc1` [Procaine HCl], the “z-score of subpopulation abundance” value is -0.8.

As for `COCCCOc1ccnc(C[S+]([O-])c2nc3ccccc3[nH]2)c1C` (stereo not given) [Rebeprazole sodium], the “z-score of subpopulation abundance” value is 0.75.

In the case of `CCCCOc1cc(C(=O)NCCN(CC)CC)c2ccccc2n1` [Dibucaine HCl], the “z-score of subpopulation abundance” value was 0.1.

Consider `COC(=O)C1=C(C)NC(C)=C(C(=O)OCCN2CCN(C(c3ccccc3)c3ccccc3)CC2)C1c1cccc([N+](=O)[O-])c1` (stereo not given) [Manidipine], for which the “z-score of subpopulation abundance” value was -0.6.

Regarding `C=C[C@]1(C)C[C@@H](OC(=O)CS[C@@H]2C[C@H]3CC[C@@H](C2)N3C)[C@]2(C)[C@H](C)CC[C@]3(CCC(=O)[C@H]32)[C@@H](C)[C@@H]1O` [Retapamulin], the “z-score of subpopulation abundance” value came to 0.21.

Regarding `Clc1ccc2c(N3CCN(CCCN4CCN(c5ccnc6cc(Cl)ccc56)CC4)CC3)ccnc2c1` [Piperaquine phosphate], the “z-score of subpopulation abundance” value stood at 0.36.

`CC(C)[C@H]1CC[C@H](C(=O)N[C@H](Cc2ccccc2)C(=O)O)CC1` [Nateglinide]: the “z-score of subpopulation abundance” value came out at 0.38.

Take `O=C1C(CC[S+]([O-])c2ccccc2)C(=O)N(c2ccccc2)N1c1ccccc1` (racemic) [(+/-)-Sulfinpyrazone]: the “z-score of subpopulation abundance” value turned out to be 0.41.

`Nc1ccc(/N=N/c2ccccc2)c(N)n1` [Phenazopyridine HCl]: the “z-score of subpopulation abundance” value is -2.74.

Turning to `CNCC[C@@H](Oc1ccccc1C)c1ccccc1` [Atomoxetine HCl], the “z-score of subpopulation abundance” value is -0.26.

As for `CC(C)c1c(C(=O)Nc2ccccc2)c(-c2ccccc2)c(-c2ccc(F)cc2)n1CC[C@@H](O)C[C@@H](O)CC(=O)O` [Atorvastatin], the “z-score of subpopulation abundance” value came out at 1.48.

Take `CC1=C(C(=O)OCCN(Cc2ccccc2)c2ccccc2)C(c2cccc([N+](=O)[O-])c2)C(P2(=O)OCC(C)(C)CO2)=C(C)N1` (stereo not given) [Efonidipine]: the “z-score of subpopulation abundance” value was found to be 0.8.

`CCN(CC)CC#CCOC(=O)C(O)(c1ccccc1)C1CCCCC1` (stereo not given) [Oxybutynin]: the “z-score of subpopulation abundance” value was -0.47.

Regarding `CO/N=C(\C(=O)N[C@@H]1C(=O)N2C(C(=O)O)=C(CSC(=O)c3ccco3)CS[C@H]12)c1csc(N)n1` [Ceftiofur HCl], the “z-score of subpopulation abundance” value turned out to be 1.05.

Take `N=C(N)NC(=O)c1nc(Cl)c(N)nc1N` [Amiloride HCl dihydrate]: the “z-score of subpopulation abundance” value was -3.7.

`CCCc1nc(C)c2c(=O)nc(-c3cc(S(=O)(=O)N4CCN(CC)CC4)ccc3OCC)[nH]n12` [Vardenafil HCl Trihydrate]: the “z-score of subpopulation abundance” value turned out to be 0.56.

`CC1=C(C(=O)O)N2C(=O)[C@@H](NC(=O)[C@H](N)C3=CCC=CC3)[C@H]2SC1` [Cephradine monohydrate]: the “z-score of subpopulation abundance” value came to 0.58.

Consider `CO/N=C(\C(=O)N[C@@H]1C(=O)N2C(C(=O)O)=CCS[C@H]12)c1csc(N)n1` [Ceftizoxime sodium], for which the “z-score of subpopulation abundance” value amounted to 0.12.

`C[C@]12CCC(=O)C=C1[C@@H]1C[C@@H]1[C@H]1[C@@H]3[C@@H]4C[C@@H]4[C@@]4(CCC(=O)O4)[C@@]3(C)CC[C@@H]12` [Drospirenone]: the “z-score of subpopulation abundance” value is -0.14.

Turning to `NC12CC3CC(CC(C3)C1)C2` [Amantadine], the “z-score of subpopulation abundance” value worked out at 0.12.

`CCCCCCCCN=C(N)NC(N)=NCc1ccc(Cl)c(Cl)c1` [Olanexidine Hydrochloride semihydrate]: the “z-score of subpopulation abundance” value worked out at 12.2.

As for `O=C(O)CCCCCCCC(=O)O` [Azelaic acid], the “z-score of subpopulation abundance” value is -0.2.

As to `CN1CCN(C2=Nc3cc(Cl)ccc3Nc3ccccc32)CC1` [Clozapine], the “z-score of subpopulation abundance” value was determined as 0.28.

For `N=C(N)NS(=O)(=O)c1ccc(N)cc1` [Sulfaguanidine], the “z-score of subpopulation abundance” value was -0.62.

Turning to `CS(=O)(=O)c1ccc([C@@H](O)[C@@H](CO)NC(=O)C(Cl)Cl)cc1` [Thiamphenicol], the “z-score of subpopulation abundance” value stood at 0.81.

Turning to `Cc1cc2c(s1)Nc1ccccc1N=C2N1CCN(C)CC1` [Olanzapine], the “z-score of subpopulation abundance” value worked out at 0.07.

On to `COC1C(O)CC(=O)OC(C)CC=CC=CC(OC2CCC(N(C)C)C(C)O2)C(C)CC(CC=O)C1OC1OC(C)C(OC2CC(C)(O)C(O)C(C)O2)C(N(C)C)C1O` (stereo not given) [Spiramycin], for which the “z-score of subpopulation abundance” value was determined as 0.4.

As to `CC(=O)OCC1=C(C(=O)O)N2C(=O)[C@@H](NC(=O)Cc3cccs3)[C@H]2SC1` [Cephalothin], the “z-score of subpopulation abundance” value was -0.2.

On to `CC1=C[C@H]2C(=O)O[C@H]3C[C@@H](C/C=C(\C)C[C@@H](C)/C=C/C=C4\CO[C@H](/C1=N\O)[C@@]42O)O[C@@]1(CC[C@H](C)[C@@H](C)O1)C3.CC[C@H]1O[C@]2(CC[C@@H]1C)C[C@@H]1C[C@@H](C/C=C(\C)C[C@@H](C)/C=C/C=C3\CO[C@@H]4/C(=N\O)C(C)=C[C@@H](C(=O)O1)[C@]34O)O2` [Milbemycin Oxime], for which the “z-score of subpopulation abundance” value was -1.12.
